# According to the supplement of paper PMC10849652:
# The full data set covers some 8,800 targets. This sample favours those with a hit. About 0.5% of all pairs of compound and target were hits. Unmarked numbers belong to inactive results.
# What was measured:
# Experiment in all cases: log2 fold change, soluble protein after heating vs DMSO (PISA); higher = thermal stabilisation; K562 lysate, 10 uM; active = over 0.2 and 3.5 SD of the protein, either way, in both replicates (recomputed)
# vemurafenib = compound: CCCS(=O)(=O)Nc1ccc(F)c(C(=O)c2c[nH]c3ncc(-c4ccc(Cl)cc4)cc23)c1F [vemurafenib]
# Method in brief: (§1)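 K562 pellets were dounce-homogenised in PBS pH 7.4 with 1 mM MgCl2, and the crude extract at 1 mg/mL protein was treated with 10 μM compound for 30 min. Aliquots were heated for 3 min across 48°C-58°C, pooled, and brought to 0.5% NP-40 at 4°C; soluble protein was the supernatant after 21,000xg for 90 min. Soluble protein was quantified by TMTpro 16plex LC-MS/MS with channel sums equalised, and reported as log2 fold change in thermal stability against DMSO controls, with values from duplicates.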
# [1] = compound: CCCS(=O)(=O)Nc1ccc(F)c(C(=O)c2c[nH]c3ncc(Cl)cc23)c1F
# Method in brief: as §1
# barasertib = compound: CCN(CCCOc1ccc2c(Nc3cc(CC(=O)Nc4cccc(F)c4)[nH]n3)ncnc2c1)CCOP(=O)(O)O [barasertib]
# Method in brief: as §1
# [2] = compound: CC[C@@H]1C(=O)N(C)c2cnc(Nc3ccc(C(=O)NC4CCN(C)CC4)cc3OC)nc2N1C1CCCC1
# Method in brief: as §1
# volasertib = compound: CC[C@@H]1C(=O)N(C)c2cnc(Nc3ccc(C(=O)N[C@H]4CC[C@H](N5CCN(CC6CC6)CC5)CC4)cc3OC)nc2N1C(C)C [volasertib]
# Method in brief: as §1
# [3] = compound: CCn1c(C(=O)N(C2CC2)C2CC2)cc2c3c(ncn3C)c(Nc3cc(C)n(C)n3)nc21
# Method in brief: as §1
# [4] = compound: CCn1cc(-c2ccnc3[nH]c(-c4cccc(CN(C)C)c4)cc23)c(-c2ccc(NC(=O)N(C)C)cc2)n1
# Method in brief: as §1
# [5] = compound: CN1CCC(CNc2ccc3ncc(-c4cccc(OC(F)(F)F)c4)n3n2)CC1
# Method in brief: as §1
# saracatinib = compound: CN1CCN(CCOc2cc(OC3CCOCC3)c3c(Nc4c(Cl)ccc5c4OCO5)ncnc3c2)CC1 [saracatinib]
# Method in brief: as §1
# sotrastaurin = compound: CN1CCN(c2nc(C3=C(c4c[nH]c5ccccc45)C(=O)NC3=O)c3ccccc3n2)CC1 [sotrastaurin]
# Method in brief: as §1
# alvocidib = compound: CN1CC[C@H](c2c(O)cc(O)c3c(=O)cc(-c4ccccc4Cl)oc23)[C@H](O)C1 [alvocidib]
# Method in brief: as §1
# Tubastatin A = compound: CN1CCc2c(c3ccccc3n2Cc2ccc(C(=O)NO)cc2)C1 [Tubastatin A]
# Method in brief: as §1
# [6] = compound: CNC(=O)C1=CC=CC=C1NC2=NC(=NC=C2Cl)NC3=C(C=C(C=C3)N4CCOCC4)OC
# Method in brief: as §1
# defactinib = compound: CNC(=O)c1ccc(Nc2ncc(C(F)(F)F)c(NCc3nccnc3N(C)S(C)(=O)=O)n2)cc1 [defactinib]
# Method in brief: as §1
# [7] = compound: CNc1nc(-c2ccc3c(N)n[nH]c3c2)cc(N2C[C@@H](C(=O)NC3CCCCC3)CC[C@H]2C)n1
# Method in brief: as §1
# encorafenib = compound: COC(=O)N[C@@H](C)CNc1nccc(-c2cn(C(C)C)nc2-c2cc(Cl)cc(NS(C)(=O)=O)c2F)n1 [encorafenib]
# Method in brief: as §1
# [8] = compound: COC(=O)[C@H](CCSC)NC(=O)C1=C(C=C(C=C1)NC[C@H](CS)N)C2=CC=CC=C2
# Method in brief: as §1
# alisertib = compound: COc1cc(Nc2ncc3c(n2)-c2ccc(Cl)cc2C(c2c(F)cccc2OC)=NC3)ccc1C(=O)O [alisertib]
# Method in brief: as §1
# [9] = compound: COc1cc2nc(-c3cc(F)ccc3O)nc(N[C@@H]3CNC[C@H]3C(C)(C)O)c2cc1OC
# Method in brief: as §1
# gefitinib = compound: COc1cc2ncnc(Nc3ccc(F)c(Cl)c3)c2cc1OCCCN1CCOCC1 [gefitinib]
# Method in brief: as §1
# Sequence of UniProt P15559 (P15559 whole entry, looked up): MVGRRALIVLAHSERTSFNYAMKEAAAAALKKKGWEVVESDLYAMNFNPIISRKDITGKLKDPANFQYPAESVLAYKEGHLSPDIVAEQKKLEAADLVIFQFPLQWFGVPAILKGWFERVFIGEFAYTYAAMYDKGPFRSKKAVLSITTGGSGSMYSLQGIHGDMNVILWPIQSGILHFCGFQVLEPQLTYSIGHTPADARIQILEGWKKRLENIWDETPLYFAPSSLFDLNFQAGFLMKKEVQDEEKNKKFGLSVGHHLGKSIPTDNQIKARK
# Sequence of UniProt Q01968 (Q01968 whole entry, looked up): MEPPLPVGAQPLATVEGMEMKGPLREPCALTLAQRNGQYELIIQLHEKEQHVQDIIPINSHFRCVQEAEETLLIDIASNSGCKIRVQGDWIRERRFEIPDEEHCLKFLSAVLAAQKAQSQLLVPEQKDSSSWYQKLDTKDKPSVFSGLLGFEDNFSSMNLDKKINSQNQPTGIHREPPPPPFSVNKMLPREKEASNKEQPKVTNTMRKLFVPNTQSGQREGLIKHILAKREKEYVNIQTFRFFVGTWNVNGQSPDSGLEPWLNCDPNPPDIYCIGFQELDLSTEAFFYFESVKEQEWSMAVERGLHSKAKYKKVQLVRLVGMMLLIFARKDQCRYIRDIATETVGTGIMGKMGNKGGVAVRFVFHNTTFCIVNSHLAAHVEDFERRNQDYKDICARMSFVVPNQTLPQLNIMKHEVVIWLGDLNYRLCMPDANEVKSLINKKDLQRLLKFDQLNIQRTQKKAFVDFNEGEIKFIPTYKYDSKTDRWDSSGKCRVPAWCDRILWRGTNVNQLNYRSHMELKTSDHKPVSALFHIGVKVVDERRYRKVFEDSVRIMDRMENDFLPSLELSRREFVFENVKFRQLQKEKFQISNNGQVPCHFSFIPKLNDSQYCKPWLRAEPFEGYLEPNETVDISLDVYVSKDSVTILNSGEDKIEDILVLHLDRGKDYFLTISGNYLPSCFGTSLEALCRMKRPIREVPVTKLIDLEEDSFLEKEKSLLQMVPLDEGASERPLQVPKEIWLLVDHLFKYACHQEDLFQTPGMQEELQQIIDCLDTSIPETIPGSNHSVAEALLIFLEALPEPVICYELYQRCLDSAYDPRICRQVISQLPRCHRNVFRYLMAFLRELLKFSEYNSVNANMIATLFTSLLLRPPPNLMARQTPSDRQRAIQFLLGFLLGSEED
# Sequence of UniProt Q8TAT6 (Q8TAT6 whole entry, looked up): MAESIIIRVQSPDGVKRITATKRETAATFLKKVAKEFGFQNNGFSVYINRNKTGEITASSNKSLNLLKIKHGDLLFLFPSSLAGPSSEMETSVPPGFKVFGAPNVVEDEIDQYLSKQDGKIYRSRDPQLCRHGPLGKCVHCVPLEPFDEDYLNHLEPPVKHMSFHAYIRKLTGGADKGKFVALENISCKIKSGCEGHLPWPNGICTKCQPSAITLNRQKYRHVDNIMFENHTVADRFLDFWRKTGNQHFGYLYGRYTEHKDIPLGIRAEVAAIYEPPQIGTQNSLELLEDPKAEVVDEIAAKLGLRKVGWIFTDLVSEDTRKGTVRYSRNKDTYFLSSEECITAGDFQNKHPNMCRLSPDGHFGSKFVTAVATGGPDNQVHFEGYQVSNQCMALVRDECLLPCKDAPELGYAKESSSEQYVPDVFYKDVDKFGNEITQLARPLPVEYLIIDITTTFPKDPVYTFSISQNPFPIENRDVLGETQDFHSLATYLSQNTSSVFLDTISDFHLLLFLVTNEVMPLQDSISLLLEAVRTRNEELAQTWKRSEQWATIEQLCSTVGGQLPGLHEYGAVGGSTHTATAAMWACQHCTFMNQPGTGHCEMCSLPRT
# Sequence of UniProt O60934 (O60934 whole entry, looked up): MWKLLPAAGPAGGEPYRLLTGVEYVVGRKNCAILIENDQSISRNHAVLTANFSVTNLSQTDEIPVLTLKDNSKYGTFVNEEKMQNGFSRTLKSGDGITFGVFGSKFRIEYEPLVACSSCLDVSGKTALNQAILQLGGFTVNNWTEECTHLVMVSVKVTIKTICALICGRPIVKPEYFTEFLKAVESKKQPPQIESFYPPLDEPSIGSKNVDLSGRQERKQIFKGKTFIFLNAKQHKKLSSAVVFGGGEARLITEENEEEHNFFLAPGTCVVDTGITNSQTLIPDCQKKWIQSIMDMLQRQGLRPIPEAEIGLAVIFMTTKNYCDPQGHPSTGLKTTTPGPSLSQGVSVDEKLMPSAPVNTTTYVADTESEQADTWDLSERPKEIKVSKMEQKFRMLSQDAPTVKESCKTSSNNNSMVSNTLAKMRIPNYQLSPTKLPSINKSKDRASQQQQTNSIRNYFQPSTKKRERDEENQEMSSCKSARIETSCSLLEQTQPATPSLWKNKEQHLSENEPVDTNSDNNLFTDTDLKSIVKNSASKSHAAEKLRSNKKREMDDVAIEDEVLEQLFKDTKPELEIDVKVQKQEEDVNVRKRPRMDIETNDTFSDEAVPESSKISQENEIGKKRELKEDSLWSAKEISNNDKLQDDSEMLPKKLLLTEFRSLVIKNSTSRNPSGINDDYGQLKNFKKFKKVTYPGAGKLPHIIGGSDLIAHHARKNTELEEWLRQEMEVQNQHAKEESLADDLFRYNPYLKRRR
# Sequence of UniProt Q9BSD7 (Q9BSD7 whole entry, looked up): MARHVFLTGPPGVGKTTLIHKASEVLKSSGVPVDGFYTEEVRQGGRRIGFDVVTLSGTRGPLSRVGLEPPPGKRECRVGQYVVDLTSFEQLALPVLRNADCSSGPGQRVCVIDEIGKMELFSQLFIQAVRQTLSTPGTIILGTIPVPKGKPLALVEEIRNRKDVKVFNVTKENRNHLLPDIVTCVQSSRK
# Sequence of UniProt P43246 (P43246 whole entry, looked up): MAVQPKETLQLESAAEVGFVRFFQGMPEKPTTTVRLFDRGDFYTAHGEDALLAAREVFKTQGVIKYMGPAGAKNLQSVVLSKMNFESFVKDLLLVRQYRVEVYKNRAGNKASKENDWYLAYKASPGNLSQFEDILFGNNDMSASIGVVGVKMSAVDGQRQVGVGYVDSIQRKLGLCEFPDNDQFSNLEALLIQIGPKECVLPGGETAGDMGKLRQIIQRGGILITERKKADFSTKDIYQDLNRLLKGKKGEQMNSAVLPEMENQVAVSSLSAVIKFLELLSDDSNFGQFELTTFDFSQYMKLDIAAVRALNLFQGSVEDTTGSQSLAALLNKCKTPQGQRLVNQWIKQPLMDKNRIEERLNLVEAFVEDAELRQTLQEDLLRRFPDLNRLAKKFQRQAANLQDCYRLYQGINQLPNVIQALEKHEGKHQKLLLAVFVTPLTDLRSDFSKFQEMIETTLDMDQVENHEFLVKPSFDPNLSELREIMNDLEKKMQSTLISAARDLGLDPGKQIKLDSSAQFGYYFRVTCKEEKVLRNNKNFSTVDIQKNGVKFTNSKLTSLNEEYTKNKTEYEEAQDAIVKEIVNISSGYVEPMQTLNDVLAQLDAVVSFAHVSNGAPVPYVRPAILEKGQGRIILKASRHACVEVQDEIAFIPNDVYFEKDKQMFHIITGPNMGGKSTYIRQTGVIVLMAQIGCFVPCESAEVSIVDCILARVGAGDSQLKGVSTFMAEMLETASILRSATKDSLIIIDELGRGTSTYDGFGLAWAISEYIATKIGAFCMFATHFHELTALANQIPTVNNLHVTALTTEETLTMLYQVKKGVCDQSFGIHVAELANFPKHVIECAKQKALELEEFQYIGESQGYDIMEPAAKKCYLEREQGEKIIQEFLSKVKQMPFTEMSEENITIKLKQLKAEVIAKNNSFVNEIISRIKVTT
# Sequence of UniProt Q9NPF4 (Q9NPF4 whole entry, looked up): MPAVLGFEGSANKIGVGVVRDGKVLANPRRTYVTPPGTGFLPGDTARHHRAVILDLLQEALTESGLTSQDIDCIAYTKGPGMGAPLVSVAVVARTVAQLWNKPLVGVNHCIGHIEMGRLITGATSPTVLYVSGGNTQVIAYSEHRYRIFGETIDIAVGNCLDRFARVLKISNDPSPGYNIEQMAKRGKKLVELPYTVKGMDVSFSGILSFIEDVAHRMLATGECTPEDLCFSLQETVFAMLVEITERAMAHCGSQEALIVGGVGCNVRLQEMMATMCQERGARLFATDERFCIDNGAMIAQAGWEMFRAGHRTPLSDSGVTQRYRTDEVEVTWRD
# Sequence of UniProt Q96KB5 (Q96KB5 whole entry, looked up): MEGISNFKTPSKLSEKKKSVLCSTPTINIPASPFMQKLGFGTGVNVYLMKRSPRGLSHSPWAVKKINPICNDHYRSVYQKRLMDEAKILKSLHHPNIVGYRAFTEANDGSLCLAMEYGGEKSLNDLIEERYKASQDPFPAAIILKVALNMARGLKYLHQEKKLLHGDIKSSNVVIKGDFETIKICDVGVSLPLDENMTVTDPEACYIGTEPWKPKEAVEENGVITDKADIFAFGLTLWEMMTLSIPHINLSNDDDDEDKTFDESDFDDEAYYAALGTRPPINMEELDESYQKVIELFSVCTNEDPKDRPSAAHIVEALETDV
# Sequence of UniProt Q9BRA0 (Q9BRA0 whole entry, looked up): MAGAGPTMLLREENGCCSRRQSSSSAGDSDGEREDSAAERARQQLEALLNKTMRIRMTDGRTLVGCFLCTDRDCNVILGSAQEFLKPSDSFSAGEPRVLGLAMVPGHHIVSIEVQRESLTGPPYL
# Sequence of UniProt Q9Y314 (Q9Y314 whole entry, looked up): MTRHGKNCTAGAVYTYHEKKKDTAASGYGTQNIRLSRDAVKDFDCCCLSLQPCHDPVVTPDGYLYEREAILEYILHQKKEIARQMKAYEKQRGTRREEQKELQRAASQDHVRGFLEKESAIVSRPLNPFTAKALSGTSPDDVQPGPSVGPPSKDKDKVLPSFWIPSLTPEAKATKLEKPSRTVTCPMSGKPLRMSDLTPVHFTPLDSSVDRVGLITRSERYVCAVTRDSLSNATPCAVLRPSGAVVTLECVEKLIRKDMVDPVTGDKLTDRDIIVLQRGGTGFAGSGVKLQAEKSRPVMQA
Target,log2 fold change (vemurafenib),log2 fold change [1],log2 fold change (barasertib),log2 fold change [2],log2 fold change (volasertib),log2 fold change [3],log2 fold change [4],log2 fold change [5],log2 fold change (saracatinib),log2 fold change (sotrastaurin),log2 fold change (alvocidib),log2 fold change (Tubastatin A),log2 fold change [6],log2 fold change (defactinib),log2 fold change [7],log2 fold change (encorafenib),log2 fold change [8],log2 fold change (alisertib),log2 fold change [9],log2 fold change (gefitinib)
NQO1 (UniProt P15559),-0.014,0.026,0.163,-0.097,-0.082,-0.023,-0.067,-0.035,0.155,0.034,0.007,-0.079,0.068,0.003,-0.111,0.043,0.159,-0.001,-0.042,0.009
NCAPH (UniProt Q15003),-0.015,0.001,0.012,-0.046,-0.044,0.027,-0.057,-0.035,-0.016,0.015,0.007,-0.089,0.008,0.015,0.023,0.013,0.063,0.015,0.018,0.006
NPLOC4 isoform 2 (UniProt Q8TAT6),-0.011,0.025,-0.019,0.025,-0.011,-0.016,-0.066,0.007,0.004,-0.005,-0.06,0.013,0.019,-0.007,0.043,0.021,0.016,0.004,-0.007,-0.018
NBN (UniProt O60934),0.011,0.011,0.037,-0.028,-0.019,-0.003,0.043,-0.058,0.025,0.001,0.008,-0.041,-0.006,-0.029,0.014,0.022,0.048,-0.009,0.018,-0.061
NELFCD (UniProt Q8IXH7),0.014,0.037,0.047,0.006,-0.032,0.02,0.089,-0.049,-0.005,0.012,0.015,-0.148,0.047,0.041,-0.055,0,0.073,0.023,-0.006,-0.009
NUB1 (UniProt Q9Y5A7),-0.007,0.011,0.028,-0.052,-0.056,0,0.008,-0.048,-0.009,0.021,0.033,-0.095,0.037,-0.007,0.014,0.022,0.038,-0.012,-0.004,-0.049
OCRL (UniProt Q01968),0.168,0.014,0.04,0.018,-0.057,-0.032,-0.074,0.049,0.027,0.019,-0.002,-0.105,0.074,0.123,-0.051,0.045,-0.006,0.016,-0.082,0.049
MSH6 (UniProt P52701),0.024,0.028,0.021,-0.109,-0.061,0.044,-0.035,-0.041,-0.003,0.047,-0.021,-0.17,0.009,0.012,-0.032,0.019,0.105,0.003,-0.011,-0.023
NAA38 isoform 2 (UniProt Q9BRA0),0.049,0.014,0.09,-0.012,0.025,0.04,-0.461 (active),0.201,0.042,-0.079,-0.143,-0.005,0.01,0.013,0.03,-0.022,0.001,0.05,0.022,-0.017
OSGEP (UniProt Q9NPF4),0.003,0.026,0.031,-0.059,-0.037,-0.03,-0.065,0.026,-0.006,-0.008,-0.062,0,-0.047,0,0.03,-0.008,0.016,0.045,0.007,-0.032
NOSIP (UniProt Q9Y314),-0.008,0.034,0.012,0.017,-0.035,-0.005,-0.013,0.016,0.008,-0.014,-0.02,-0.156,0.018,0.05,0.004,0.014,0.02,-0.016,0.015,-0.049
MSH2 (UniProt P43246),-0.014,0.001,0.007,-0.033,-0.068,0.038,0.003,-0.055,0,0.032,0.026,-0.105,-0.017,0.023,0.007,0.011,0.061,-0.011,-0.002,-0.007
PBK (UniProt Q96KB5),-0.006,0.002,-0.009,-0.069,-0.033,0.039,0.043,-0.017,-0.018,-0.015,0.013,-0.041,-0.001,-0.004,-0.015,-0.011,0.099,-0.013,-0.003,-0.023
NDUFS1 isoform 2 (UniProt P28331),0.041,0.018,0.011,-0.032,-0.001,0.016,-0.006,-0.027,-0.004,0.054,0.008,-0.018,-0.024,0.028,0.014,-0.011,0.05,0.03,-0.025,-0.001
NTPCR (UniProt Q9BSD7),0.055,-0.001,0.016,0.005,-0.066,0.032,-0.038,-0.021,-0.009,0.011,0.007,-0.163,0.055,0.009,0.027,0.005,-0.007,0.007,0.058,-0.057
